Sampled rows, rich in hits. Any-hit rate of the full collection: about 10%.
GLS inhibitor: qHTS for Inhibitors of Glutaminase (GLS); Glutaminase kidney isoform, mitochondrial (Homo sapiens), O94925; GLS enzymatic activity, qHTS titration; Potency, µM (highest dose often 45.5 µM), without a hit: at the highest dose activity change, negative = inhibition, actives largely listed as inhibitors; 410,000 tested, 0.21% active; note: % is set by controls: 0 for no effect and ±100 for the full control effect
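Two-point fluorescence kinetic (t0, 30 min RT) for hKGA; glutamate detected via glutamate oxidase–HRP–Amplex Red. Substrate: 1 mM L-glutamine solution; buffer 45 mM KH2PO4, pH 8.2.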
L3MBTL1 inh: qHTS Assay for the Inhibitors of L3MBTL1. AID 485360, 2010. 230,000 tested, 0.66% active. AlphaScreen L3MBTL1–H3K9me1 peptide binding. Potency, µM (series often up to 57.1 µM), for the others: top-dose activity, negative = inhibition, most hits filed as inhibitors; note: % is set by controls: 0 for no effect and ±100 for the full control effect; nearly all actives have a fitted effect of over 60% in size
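L3MBTL1 50 nM + b-AHA-H3(1-15)K9me1 75 nM, 30 min RT; compound added, 30 min RT; streptavidin donor/Ni-chelate acceptor beads 10 ug/mL each final, 30 min RT dark; AlphaScreen read.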
HP1b binding inh: HTS for Inhibitors of HP1-beta Chromodomain Interactions with Methylated Histone Tails; Chromobox protein homolog 1 (Homo sapiens), P83916; Potency, µM (series often up to 114 µM), for inactives: top-dose activity change, negative = inhibition, actives largely listed as inhibitors; AlphaScreen HP1-beta / biotin-H3K9me3 peptide binding; 390,000 tested, 0.56% active; note: nearly all actives have a fitted effect of over 70% in size
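Compound inhibition of the preformed complex between 50 nM HP1-beta and 50 nM biotinylated H3K9me3 peptide was read by AlphaScreen. Buffer was PBS pH 7.4 with 0.01% Tween-20. Incubations ran 30 min at room temperature, with 10 ug/mL donor/acceptor beads.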
JMJD2A Tudor inh: qHTS Assay for Inhibitors of JMJD2A-Tudor Domain | AID 504339, 2011 | Lysine-specific demethylase 4A (Homo sapiens), O75164 | Potency, µM (top dose mostly 114 µM), for the others: at the top dose activity change, negative = inhibition, usual class: inhibitors | 390,000 tested, 4.4% active | AlphaScreen JMJD2A-Tudor / H3K4me3 peptide binding; note: % is set by controls: 0 for no effect and ±100 for the full control effect; nearly all actives have a fitted effect of over 50% in size
Target sequence (O75164 whole entry, looked up, the tested form may be a part): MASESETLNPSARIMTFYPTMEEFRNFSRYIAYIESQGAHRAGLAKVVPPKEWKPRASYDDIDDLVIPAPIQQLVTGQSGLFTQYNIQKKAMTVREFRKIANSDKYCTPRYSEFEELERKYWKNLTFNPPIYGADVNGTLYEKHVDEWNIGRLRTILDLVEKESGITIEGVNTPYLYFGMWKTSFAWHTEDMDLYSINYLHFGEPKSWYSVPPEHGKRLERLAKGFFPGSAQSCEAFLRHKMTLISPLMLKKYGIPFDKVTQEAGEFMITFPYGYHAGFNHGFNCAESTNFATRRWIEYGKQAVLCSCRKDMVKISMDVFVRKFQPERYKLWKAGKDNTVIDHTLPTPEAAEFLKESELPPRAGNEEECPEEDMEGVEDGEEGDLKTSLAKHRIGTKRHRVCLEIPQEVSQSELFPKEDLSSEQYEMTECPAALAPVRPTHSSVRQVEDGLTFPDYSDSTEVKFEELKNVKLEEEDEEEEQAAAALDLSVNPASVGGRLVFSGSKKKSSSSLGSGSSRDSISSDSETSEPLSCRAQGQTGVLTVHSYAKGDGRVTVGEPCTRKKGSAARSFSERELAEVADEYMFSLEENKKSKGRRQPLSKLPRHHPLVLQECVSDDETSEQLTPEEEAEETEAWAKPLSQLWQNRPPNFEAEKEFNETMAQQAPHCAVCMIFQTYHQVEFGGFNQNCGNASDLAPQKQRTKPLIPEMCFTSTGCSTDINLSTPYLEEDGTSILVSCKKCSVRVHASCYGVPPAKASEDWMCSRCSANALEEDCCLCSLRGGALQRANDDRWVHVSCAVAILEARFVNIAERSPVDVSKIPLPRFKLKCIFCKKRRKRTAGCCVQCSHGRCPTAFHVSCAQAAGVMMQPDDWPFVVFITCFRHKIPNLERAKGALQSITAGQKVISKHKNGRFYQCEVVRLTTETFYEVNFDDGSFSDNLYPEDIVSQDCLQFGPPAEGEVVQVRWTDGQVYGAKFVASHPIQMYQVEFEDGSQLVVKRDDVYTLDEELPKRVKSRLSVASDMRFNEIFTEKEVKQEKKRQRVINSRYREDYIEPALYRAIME
G9a inh: qHTS Assay for Inhibitors of Histone Lysine Methyltransferase G9a; G9a H3K9 monomethylation, AlphaScreen, 2 h; Potency, µM (doses to about 102 µM), for the others: at the highest dose activity, negative = inhibition, actives largely listed as inhibitors; 350,000 tested, 8.8% active; AID 504332, 2011; note: % is set by controls: 0 for no effect and ±100 for the full control effect; nearly all actives have a fitted effect of over 75% in size
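AlphaScreen read-out: biotin-H3K9 peptide (500 nM) methylation by 20 nM enzyme with 20 uM SAM, 2 h at room temperature after 15 min compound preincubation; anti-monomethyl H3K9 antibody plus donor/acceptor beads, 10 min dark.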
BAZ2B block: qHTS Assay for Inhibitors of BAZ2B. Bromodomain adjacent to zinc finger domain protein 2B (Homo sapiens), Q9UIF8. AlphaScreen BAZ2B-H3K14Ac peptide displacement. Potency, µM (titrated, usually from 114 µM), inactives show at the top dose activity change, negative = inhibition, most hits filed as inhibitors. 360,000 tested, 4.4% active; note: % is set by controls: 0 for no effect and ±100 for the full control effect; nearly all actives have a fitted effect of over 60% in size
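Multi-concentration screen (max 110 uM) measuring displacement of acetylated histone H3 peptide from BAZ2B by AlphaScreen, using 50 nM protein, 50 nM peptide and 10 ug/mL streptavidin donor plus Ni-chelate acceptor beads.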
* = called active by the depositor; [ ] = another dose, or the depositor's remark. Calls come from the whole dose curve; as a rule, active = well fitted curve in the direction sought with a large enough effect; inconclusive = small, poorly fitted or top-dose-only effect, or another doubt; inactive = no such curve, though single readings can be large; an effect the other way counts as inactive or inconclusive. Potency is the fitted concentration of half-maximal effect.

Screening CCC(=O)Nc1ccc(C(=O)CSc2nc3ccc(C)cc3[nH]2)cc1 returned GLS inhibitor 11%, L3MBTL1 inh -17%, HP1b binding inh 9%, JMJD2A Tudor inh -7%, G9a inh 28µM* and BAZ2B block 2%.
`CCCC(=O)NC(c1cccc([N+](=O)[O-])c1)c1ccc2cccnc2c1O` (stereo unspecified) gave GLS inhibitor -5%.
c1ccc2c(CN3CCCCC3)csc2c1 was read as GLS inhibitor 2%, L3MBTL1 inh 3%, HP1b binding inh 29%, JMJD2A Tudor inh -2%, G9a inh -4%[59 µM] and BAZ2B block -5%.
For CN(C)c1ccc(CNC(=O)C2CCCN(S(=O)(=O)c3ccc4c(c3)CCCC(=O)N4)C2)cc1 (stereo unspecified) the results were GLS inhibitor 3%, HP1b binding inh -3%, JMJD2A Tudor inh inconclusive, G9a inh inconclusive and BAZ2B block -12%[57.1 µM].
Screening COc1ccc(-n2c(C)cc(C(=O)COC(=O)Cn3cnc4ccccc43)c2C)cc1 returned GLS inhibitor 1%, L3MBTL1 inh -10%, HP1b binding inh -16%, JMJD2A Tudor inh inconclusive, G9a inh 16µM* and BAZ2B block inconclusive.
O=C(Nc1ccccn1)c1sc2cc([N+](=O)[O-])ccc2c1Cl was read as GLS inhibitor -10%, L3MBTL1 inh -3%, HP1b binding inh -33%, JMJD2A Tudor inh 56µM*, G9a inh 1.6µM* and BAZ2B block inconclusive.
Cn1c(=O)c2cc(C(=O)N3CCN(c4ccc(Cl)cc4)CC3)sc2c2ccccc21 was read as GLS inhibitor -9%, HP1b binding inh 41%, JMJD2A Tudor inh 1% and G9a inh 5%[59 µM].
For CCN(C(=O)COC(=O)c1ccc(OC)c(S(=O)(=O)N(C)Cc2ccccc2)c1)C1CCS(=O)(=O)C1 (stereo unspecified) the results were GLS inhibitor 3%, L3MBTL1 inh 2%, HP1b binding inh 21%, JMJD2A Tudor inh -11%, G9a inh inconclusive and BAZ2B block 7%.
C=CCOc1ccc(C2/C(=C(\O)c3ccc4c(c3)OCCO4)C(=O)C(=O)N2CCCN2CCOCC2)cc1 (stereo unspecified) was read as GLS inhibitor 16%, HP1b binding inh 13%, JMJD2A Tudor inh -14%, G9a inh 50µM* and BAZ2B block -24%[57.1 µM].
For Cc1cc(/C=N/n2cnnc2)c(C)n1-c1ccc(OCc2ccc(Cl)cc2Cl)cc1 the results were GLS inhibitor 1%, HP1b binding inh inconclusive, JMJD2A Tudor inh 56µM*, G9a inh 16%[12.7 µM] and BAZ2B block 40µM*.
`C/C(=N/NS(=O)(=O)c1cc(C)ccc1C)c1ccncc1` gave GLS inhibitor 10%, HP1b binding inh 53%, JMJD2A Tudor inh -17%, G9a inh 40µM* and BAZ2B block -14%.
For O=C(CCC(=O)Nc1ccc(F)cc1)N/N=C/c1ccncc1 the results were GLS inhibitor -4%, HP1b binding inh 4%, JMJD2A Tudor inh 3.5µM* and G9a inh 6%.
Screening N#CC1(NC(=O)CSc2nnc3n2CCCCC3)CCCCC1 returned GLS inhibitor 2%, L3MBTL1 inh 6%, HP1b binding inh 41% and JMJD2A Tudor inh 4%.
Screening COc1ncc2nc(-c3cn(C)c4ccccc34)c(=O)n(CCc3ccccc3)c2n1 returned G9a inh 14%[0.501 µM].
For Cc1cc(C)cc(C(=O)N(Cc2nc(-c3ccc(Cl)cc3)no2)C(C)C)c1 the results were GLS inhibitor -4%, HP1b binding inh 35%, JMJD2A Tudor inh 2%, G9a inh -2%[59 µM] and BAZ2B block 16%.
For Cc1ccc(C)c(Cn2c(=O)n(C(C)C)c(=O)c3oc4ccccc4c32)c1 the results were GLS inhibitor -11%, HP1b binding inh 28%, JMJD2A Tudor inh -14%, G9a inh 4%[59 µM] and BAZ2B block 1%.
`O=C(NNC1CC(=O)N(c2ccc(F)cc2)C1=O)c1cccnc1` (stereo unspecified) gave GLS inhibitor inconclusive, HP1b binding inh 39%, JMJD2A Tudor inh 6%, G9a inh 13µM* and BAZ2B block -11%.
For S=C(NCc1ccncc1)Nc1ccc(Br)cc1Cl the results were GLS inhibitor 13%, HP1b binding inh 48%, JMJD2A Tudor inh -14%, G9a inh inconclusive and BAZ2B block -8%.
For COc1ccc2[nH]cc(CCNc3cc(-c4c(C)noc4C)ncn3)c2c1 the results were G9a inh 44%[0.501 µM].
CCOC(=O)c1cc(-c2ccc(OC)cc2)n(CCC(=O)Nc2ccccc2OC)c1C was read as GLS inhibitor 1%, HP1b binding inh 28%, JMJD2A Tudor inh 28µM*, G9a inh -32%[59 µM] and BAZ2B block 79µM*.
For Cc1c(Cl)cccc1NC(=O)CSc1nc(=O)[nH]c2c1CCC2 the results were GLS inhibitor -3%, HP1b binding inh -5%, JMJD2A Tudor inh -8%, G9a inh 22%[59 µM] and BAZ2B block -9%.
Screening CCN1/C(=C/C=C/C=C/C=C/c2sc3ccccc3[n+]2CC)Sc2ccccc21 returned GLS inhibitor inconclusive, HP1b binding inh inconclusive, JMJD2A Tudor inh 20µM*, G9a inh 22µM* and BAZ2B block 40µM*.

Bioassay records (PubChem BioAssay)
